These results are taken from PubChem BioAssay (NCATS).

The source made the active and inactive calls. Entries that show only a call come without a potency. The call rests on the fitted dose curve; in most records, active means well fitted inhibition curve with a large enough effect; inconclusive means small, poorly fitted or top-dose-only effect; inactive means no such curve, though single readings can be large or run the other way.

Sequence of Single-stranded DNA cytosine deaminase (Homo sapiens) (Q9GZX7 whole entry, looked up): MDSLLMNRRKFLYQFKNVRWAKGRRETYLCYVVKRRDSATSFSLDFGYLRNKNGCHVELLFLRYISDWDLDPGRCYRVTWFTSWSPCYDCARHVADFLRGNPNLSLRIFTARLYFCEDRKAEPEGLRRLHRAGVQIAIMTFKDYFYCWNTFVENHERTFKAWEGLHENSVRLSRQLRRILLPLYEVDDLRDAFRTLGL

The assay has as its target Single-stranded DNA cytosine deaminase (Homo sapiens) (UniProt Q9GZX7). The assay can be described thus: Validation qHTS assay for inhibitors of Activation Induced Cytidine Deaminase (AID): AID signal (AID 1347429). Conditions: Recombinant AID, FRET ssDNA deamination with UDG, fluorescence; series mostly up to 115 µM. An excerpt: Assay Provider (PI) Patricia Gearhart Ph.D. National Institute on Aging National Institute of Health (NIH), Bethesda, MD Assay Provider (PI) Rahul Kohli Ph.D. Perelman School of Medicine University of Pennsylvania, Philadelphia, PA Activation-Induced Deaminase (AID) is a cytosine deaminase which converts cytosine into uracil within stretches of ssDNA. The presence of uracil in DNA initiates a cascade of mutagenic DNA repair to introduce point mutations and DNA double strand breaks. Specific targeting of AID to the immunoglobulin heavy chain loci (Igh) promotes mutagenesis in the antibody variable region for somatic hypermutation (SHM) or switch regions leading to class switch recombination (CSR). However, AID also plays a role in accumulating unnecessary mutations across the genome. Mis-targeting of AID results in the initiation of tumor development and leads to greater drug resistance among cancer cells when continually expressed. To identify an AID inhibitor, a small molecule library will be screened in collaboration with NCATS core facility at NIH. To confirm biological function, inhibitors will be examined in an in vitro murine B-cell activation assay and subsequent secondary validation screens. Top molecules will be further screened to identify inhibitory efficacy against a wild type primary splenocytes assay. Using these approaches, we hope to identify a small molecule with great efficacy and low toxicity for use as a molecular probe to further characterize AID's intricacies, or even as a therapeutic. A FRET based analysis of cytosine deamination, was developed to identify potential inhibitors of AID catalytic activity. This screen has two signal output, Read 1 evaluates the AID inhibition response. The second readout (Read 2) evaluates UDG response and is uses as a counterscreen to exclude false positive inhibitors. Inhibition in AID and inactivity in the UDG signal is the desired outcome for this assay.
PROTOCOL TABLE SEQUENCE No. (e.g., 1, 2, 3, etc.); […] (e.g., Cells, Incubation, Reagent, etc.); VALUE; DESCRIPTION 1a; Reagent; 3 uL; [4/3x] […] 250 nM DJC20 / 250 nM DJC23 [Substrate] 5; Time; 4 hr; incubation at room temperature 6; Reagent; 4 uL; [2x] 250 mM NaOH 7; Time; 15 sec; centrifuge at 1000 rpm 8; Time; 30 min; incubation at room temperature 9a; Detection; fluorescence (Read 1: AID); EnVision (PerkinElmer) plate reader, 540 excitation and 590 emission filters 9b; Detection; fluorescence (Read 2: UDG); EnVision (PerkinElmer) plate reader, 560 excitation and 665 emission filters NOTES (numbers refer to sequence above) 1a; Reagents were dispensed in a medium-binding black solid-bottom Greiner plates (789176F) using a BioRptr liquid dispenser. Dispense 3 uL of [4/3x] 1 uM AID (provided by Kohli lab) and [4/3x] 2 U/mL UDG (NEB M0280L) into columns 1, 2, 5 to 48. 1b; Dispense 3 uL of [4/3x] 2 U/mL UDG into column 3. 1c; Dispense 3 uL of [4/3x] 1 uM AID into column 4. 2a; Compound ([…] [uM] (0.64; 3.2; 16; 80; 400; 2,000; 10,000; 20,000) double pin-transferred (Dip Factor = 2) using the Kalypsys (Wako USA) pintool equipped with a 1536 pinhead for a final concentration range of 7.32 nM - 114 uM. 2b; 10 mM Aurintricarboxylic Acid (Sigma A1895) (ATA, 8-point, n = 2, 1:2.5 dilution in column 2) double pin-transferred (Dip Factor = 2) using the Kalypsys (Wako USA) pintool equipped with a 1536 pinhead for a [final] range of 186 nM - 114 uM. 3; Room temperature incubation. 4; Dispense 1 uL of substrate mixture from the Kohli lab [4x] […] DJC20 and [4x] 250 nM DJC23 into columns 1 to 48 . 5; Room temperature incubation. 6; Dispense 4 uL of substrate mixture [2x] 250 mM NaOH into columns 1 to 48. 7; Centrifugation step to remove bubbles. 8; Room temperature incubation 9a; Fluorescence signal (column label AID) was read using the EnVision plate reader. Excitation filter = 540(8) nm, barcode = 311; Emission filter = 590(20) nm, barcode = 217; Mirror = D555, barcode = 405. […]
Background: In qHTS, concentration-response curves come from the screen itself.
As for `OC[C@H]1O[C@@H](n2cnc3c(NC4CCCC4)ncnc32)[C@H](O)[C@@H]1O`, the Potency result is “inactive”.

Take `CN(C)CCC(c1ccc(Cl)cc1)c1ccccn1` (stereo not given): the Potency result was “inactive”.

Turning to `O=C(O)CC[C@@H](C(=O)O)N1C(=O)c2ccccc2C1=O`, the Potency result was “inactive”.

As for `CCCCCC(O)c1cccc(OCc2ccc3ccccc3n2)c1` (stereo not given), the Potency entry is “inactive”.

As to `N#C/C(=C\c1c[nH]c2ccccc12)C(=O)c1ccc(O)c(O)c1`, the Potency result was “inactive”.

As for `CCCCCCCCCCCCCCCC(=O)OC(CC(=O)O)C[N+](C)(C)C` (stereo not given), the Potency result is “inactive”.

As to `Cc1cc2c(cc1Cl)N(C(=O)Nc1ccc(Oc3cccnc3C)nc1)CC2`, the Potency entry was “inactive”.

`N#C/C(=C\c1ccc(-c2cc(Cl)ccc2Cl)o1)C(=O)Nc1cccc2ncccc12`: the Potency entry is “inactive”.

`CC(=O)/C=C1\C(=O)N(C)c2ccccc21`: the Potency result was “inactive”.

As for `O=C(O)CC1CCCc2ccccc2C1O` (stereo not given), the Potency entry was “inactive”.

Regarding `CN(C)c1nc(N)c(C(=O)N=C(N)N)nc1Cl`, the Potency result was “inactive”.

As to `OC[C@H]1O[C@@H](n2cnc3c(Nc4ccccc4)ncnc32)[C@H](O)[C@@H]1O`, the Potency entry was “inactive”.

Take `NC(=S)NCCC[C@H](N)C(=O)O`: the Potency result was “inactive”.

`COc1cc2nc(N3CCN(C(=O)OCc4ccccc4)C(C(=O)NC(C)(C)C)C3)nc(N)c2cc1OC` (stereo not given): the Potency result was “inactive”.

As for `CCc1c(C(=O)NCCc2ccc(N3CCCCC3)cc2)[nH]c2ccc(Cl)cc12`, the Potency result is “inactive”.

Turning to `Cn1cc(C2=C(c3ccc(Cl)cc3Cl)C(=O)NC2=O)c2ccccc21`, the Potency entry was “inactive”.

As for `CN1CCc2ccccc2Cc2[nH]c3ccccc3c2CC1`, the Potency entry was “inactive”.

With `S=C(S)OC1CC2CC1C1CCCC21` (stereo not given), the Potency entry was “inactive”.

Consider `CCCCCCCCCCCCCCCCCC(=O)NCC(COP(=O)([O-])OCC[N+](C)(C)C)OCC` (stereo not given), for which the Potency entry was “inactive”.

On to `CC1OC1P(=O)(O)O` (stereo not given), for which the Potency result is “inactive”.

On to `CNC(=O)[C@H]1O[C@@H](n2cnc3c(NCc4ccc(N)cc4)ncnc32)[C@H](O)[C@@H]1O`, for which the Potency result is “inactive”.

As for `O=C(O)c1cc(=O)c2c(Cl)cc(Cl)cc2[nH]1`, the Potency entry is “inactive”.

In the case of `Cc1ccc(O)c(N=Nc2ccccc2)n1`, the Potency entry is “inactive”.

Take `CNc1ncnc2c1ncn2[C@@H]1O[C@H](CO)[C@@H](O)[C@H]1O`: the Potency result was “inactive”.

Regarding `CCN(CC)c1ncnc2c1ncn2[C@@H]1O[C@H](COP(=O)(O)OP(=O)(O)C(Br)(Br)P(=O)(O)O)[C@@H](O)[C@H]1O`, the Potency result is “inactive”.

As for `Cn1ncc(S(=O)(=O)Cc2ccccc2)c(Br)c1=O`, the Potency entry is “inactive”.

As for `CC[C@@H](C)[C@H]1O[C@]2(CC[C@H]1C)C[C@@H]1C[C@@H](CC=C(C)[C@@H](O[C@H]3C[C@H](OC)[C@@H](O[C@H]4C[C@H](OC)[C@@H](O)[C@H](C)O4)[C@H](C)O3)[C@@H](C)C=CC=C3CO[C@@H]4[C@H](O)C(C)=C[C@@H](C(=O)O1)[C@]34O)O2`, the Potency entry was “inactive”.

For the compound `CN1CCc2cc(O)c(O)cc2C(c2ccccc2)C1` (stereo not given), the Potency result was “inactive”.

On to `Cc1ccccc1CNc1ncnc2c1ncn2C1OC(CO)C(O)C1O` (stereo not given), for which the Potency result is “inactive”.

Take `CC12C(=O)OC(=O)C1(C)C1CCC2O1` (stereo not given): the Potency result was “inactive”.

In the case of `O=C(Nc1cccc(C(=O)Nc2ccc(S(=O)(=O)O)c3cc(S(=O)(=O)O)cc(S(=O)(=O)O)c23)c1)Nc1cccc(C(=O)Nc2ccc(S(=O)(=O)O)c3cc(S(=O)(=O)O)cc(S(=O)(=O)O)c23)c1`, the Potency result was “inactive”.

Consider `COc1ccccc1N1CCN(CCCCNS(=O)(=O)c2cccc3c(N(C)C)cccc23)CC1`, for which the Potency entry was “inactive”.

With `NC(N)=NC(=O)c1nc(Cl)c(N2CCCCCC2)nc1N`, the Potency result is “inactive”.

For `Oc1cc(O)cc(/C=C/c2ccc(O)c(O)c2)c1`, the Potency result was “inactive”.

Regarding `CN=c1nc(-c2ccccc2)n(-c2ccccc2)s1`, the Potency result was “inactive”.

`C=CC(=O)c1ccc(CCCCCC)cc1`: the Potency entry was “inactive”.

Turning to `COc1cccc(C(=O)NCCN2CCN(c3ccc(Cl)cc3)CC2)c1`, the Potency entry is “inactive”.

For the compound `Clc1ccc(N2CCN(Cc3c[nH]c4ncccc34)CC2)cc1`, the Potency result was “inactive”.

As to `CC1CN(S(=O)(=O)c2cccc3cnccc23)CCN1` (stereo not given), the Potency result was “inactive”.

Regarding `O=C(/C=C/c1ccc(O)c(O)c1)OCCc1ccccc1`, the Potency result is “inactive”.
